Screening results (PubChem)
An excerpt weighted towards active compounds, which were near 3% of everything screened.
ABHD5-PLIN5 inh: ABHD5-PLIN5 interaction inhibitors, primary screen, cell lysate, split luciferase complementation, luminescence. Perilipin-5 (Homo sapiens) + 1-acylglycerol-3-phosphate O-acyltransferase ABHD5 (Homo …. Split G. princeps luciferase complementation, 4 h. inhibition, % at 4 µM. 360,000 compounds, 0.78% hits. AID 602281, 2012;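 active means inhibition above the mean inhibition across every tested compound plus 3 SD, cut at about 22% in these data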;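 further: 0% = DMSO only wells and the 100% control is not disclosed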
EWS-Fli block: EWS/Fli-driven NR0B1 reporter inhibitors, primary screen, A673 cells, NR0B1 luciferase, luminescence, MLPCN library. AID 651661, 2012. viability-normalised. inhibition, % at 12.6 µM. 350,000 compounds, 0.67% hits;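 active means mean inhibition of at least 50% after viability correction, with every replicate also passing that limit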;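 further: firefly luciferase signal divided by Alamar Blue viability fluorescence both relative to DMSO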
TRPM1 prom inh: inhibitors of MITF-dependent TRPM1 promoter reporter, primary screen, cell-based, SK-MEL-5, single point, luciferase | AID 488899, 2010 | 330,000 compounds, 0.83% hits | inhibition, % at 12.5 µM | SK-MEL-5 TRPM1 promoter luciferase, 24 h;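 active means mean inhibition across replicates of 60% or more, whatever share of single replicates reaches that level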
PAX8 reporter: inhibitors of PAX8-driven TPO luciferase reporter, primary screen, RMG-I cells, single concentration | SteadyGlo, 24 h | inhibition, % at 12.6 µM | 360,000 compounds, 1.2% hits | AID 652154, 2013;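 active means mean replicate inhibition at least 60% with every replicate also reaching 60%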;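 further: luciferase light reporting Pax8 driven TPO promoter activity; plate controls were median of neutral control wells for no effect and mitoxantrone controls for full effect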
Peg3 promoter: Peg3 promoter-driven luciferase inhibitors, primary screen, cell-based, HeLa, luciferase luminescence; HeLa PEG-Prom luciferase reporter, overnight; inhibition, % at 20 µM; 360,000 compounds, 1.7% hits; AID 588405, 2011;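 active means inhibition of at least 50% at 20 µM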
Shn3 inh set2: reduction of Shn3 3'UTR firefly luciferase signal, primary screen, Schnurri-3 inhibitor project, cell-based, Clone20 osteoblasts, set 2; Clone20 osteoblast Shn3 3'UTR firefly luciferase, 24 h; inhibition, % at 12.5 µM; 360,000 compounds, 0.52% hits;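 active means mean inhibition of at least 75% with every replicate also reaching 75%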;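 further: 0% = median of neutral control wells and 100% = pilot-screen positive control compound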
An asterisk follows results filed as active.

For COc1ccc2[nH]c(C)c(CCNCc3cn(C)c4ccccc34)c2c1 the results were ABHD5-PLIN5 inh 7, EWS-Fli block 17, TRPM1 prom inh 47, PAX8 reporter 10, Peg3 promoter 87* and Shn3 inh set2 54.
Screening O=C(O)CCC(=O)NCCC1=c2ccccc2=N/C1=C\c1c(O)n(Cc2ccc(F)cc2)c(=S)[nH]c1=O returned ABHD5-PLIN5 inh -7, EWS-Fli block 11, TRPM1 prom inh 25, PAX8 reporter 62*, Peg3 promoter -21 and Shn3 inh set2 5.
`COc1cccc2c1O[C@H]1C(=O)CC[C@H]3CN(C)CCC231` (stereo not given in full) gave ABHD5-PLIN5 inh -1, EWS-Fli block -9, TRPM1 prom inh -14, PAX8 reporter -16, Peg3 promoter -3 and Shn3 inh set2 89*.
Screening CCOc1cc(CNCCc2c[nH]c3ccccc23)cc(Cl)c1OC returned ABHD5-PLIN5 inh 11, EWS-Fli block 14, TRPM1 prom inh 4, PAX8 reporter -5, Peg3 promoter 62* and Shn3 inh set2 73.
O=C1NC(=O)N(c2ccccc2)C(=O)/C1=C/C=C/c1ccco1 was read as ABHD5-PLIN5 inh 22, EWS-Fli block 60*, TRPM1 prom inh 95*, PAX8 reporter -24, Peg3 promoter 36 and Shn3 inh set2 -6.
`Nc1ncnc2c1ncn2[C@@H]1O[C@H](COP(=O)(O)CP(=O)(O)O)[C@@H](O)[C@H]1O` gave ABHD5-PLIN5 inh 4, EWS-Fli block 9, TRPM1 prom inh 2, PAX8 reporter -17, Peg3 promoter -11 and Shn3 inh set2 -18.
For Cc1[nH]c2ccccc2c1CCNCc1cccnc1 the results were ABHD5-PLIN5 inh -4, EWS-Fli block -1, TRPM1 prom inh -3, PAX8 reporter -3, Peg3 promoter -6 and Shn3 inh set2 -25.
CCCC[C@@H](C)C[C@@H](C)C(=O)N(C)[C@@H](CC(C)C)C(=O)N[C@H](C(=O)N(C)[C@H](C(=O)N1C[C@@H](O)C[C@H]1C(=O)N1C(=O)C=C[C@@H]1C)C(C)C)C(C)OC(C)=O (stereo not given in full) was read as ABHD5-PLIN5 inh 43*, TRPM1 prom inh 100*, Peg3 promoter 92* and Shn3 inh set2 85.
Screening CNC(=O)Nc1ccc(C(=O)N/N=C\C23CC[C@@H](O)CC2(O)CC[C@@H]2[C@@H]3CCC3(C)C(C4=CC(=O)OC4)CCC23O)cc1 (stereo not given in full) returned ABHD5-PLIN5 inh -3, EWS-Fli block -16, TRPM1 prom inh 1, PAX8 reporter 1, Peg3 promoter 8 and Shn3 inh set2 3.
For O=c1c2ccccc2nc(-c2ccccc2)n1-c1ccccc1 the results were ABHD5-PLIN5 inh 4, EWS-Fli block 9, TRPM1 prom inh 13, PAX8 reporter -7, Peg3 promoter -11 and Shn3 inh set2 2.
C[C@]12CCC3C(CC[C@H]4C[C@@H](O)CC[C@]34C)C1CC[C@@H]2OC(=O)[C@H](N)CCCCN (stereo not given in full) was read as ABHD5-PLIN5 inh 0, EWS-Fli block 8, TRPM1 prom inh 28, PAX8 reporter -14, Peg3 promoter 87* and Shn3 inh set2 36.
Screening COC(=O)[C@@H]1[C@@H](CO)[C@@H]2Cn3c(ccc(-c4cccnc4)c3=O)[C@H]1N2S(=O)(=O)c1ccccc1C returned EWS-Fli block -1 and PAX8 reporter -11.
For CCCCCn1c(=O)c(C(=O)Nc2ccccc2S(N)(=O)=O)c(O)c2ccccc21 the results were ABHD5-PLIN5 inh -2, EWS-Fli block 16, TRPM1 prom inh 5, PAX8 reporter 83*, Peg3 promoter 25 and Shn3 inh set2 51.
Screening Cc1ccc(C(=O)N[C@@H](C)CN2C3=NC[C@@H](Cc4ccccc4)N3C[C@H]2Cc2ccc(O)cc2)cc1Br returned EWS-Fli block 24 and PAX8 reporter 111*.
Screening O=C(Cc1ccccc1)N1CC2(C1)[C@H](c1ccccc1)[C@@H](CO)N2Cc1cccc(F)c1 returned EWS-Fli block 3 and PAX8 reporter 45.
Screening N#Cc1cn(C2OC(CO)C(O)C2O)c2ncnc(N)c12 (stereo not given) returned ABHD5-PLIN5 inh -1, EWS-Fli block -7, TRPM1 prom inh 59, PAX8 reporter 96*, Peg3 promoter 96* and Shn3 inh set2 82.
